These results are taken from the supplement of paper PMC6555819.

The test system of this test is VDR:RXRa (NR concentration 270 nM, RXRa partner concentration 90 nM). The experiment in a line: PBM binding z-score (relative to random genomic background probes); higher = stronger binding; sequences stand for … in GC…GCGATTGACAGCGTAGAATGAAGG
The protocol:
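Protein-binding microarray (Agilent 4x180K custom design, double-stranded 60-nt probes: 5' GC cap, 34-nt variable region, 24-nt constant primer region; full probe sequence given). Purified or IVT nuclear receptor:RXRα heterodimers (3:1 NR:RXRα, mostly 270:90 nM) or homodimers were incubated for 1 h in PBS with 2% milk and no ligand, then detected with Alexa488 antibodies. Fluorescence from o1-orientation probes (~5 replicates averaged) was converted to z-scores against 500 random hg19 background probes. Variable regions are seed direct-repeat (DR0–DR5) sites, all their single-nucleotide variants and half-site ablations.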
CCTAGCAGGCCAGGGTCACTCATGCATTTCGCTT had a PBM binding z-score of 2.14.
In the case of CCAGACCGGTGAGAAGGTAACTCAGCCTCGATTA it was -0.163; in that of CGAACGTGGGCATGAGTTGATAGCAAATGCCGAT, -0.7; in that of CCAGACAGGTGAGAAGTTAACTCAGCCTCGATTA, -0.0797.
In the case of ATCTCTTGGTAAAGTTCAGTGAAAGATCGATAGA it was 1.6.
Sequence GATACAGGCTCAGCTAGAGGCCAGAGTATGGAAA registered a PBM binding z-score of -1.02.
The figure for GTACCAAGGTGAATAGGTAGTTGATGAGTAGGCG is -0.15; for AGAATGTGGTTAAGATCAGGGAAACAGAATACAT it is -0.0223; for CCAGACAGGTGAAAGATAACTCAGTCTGGTACGC it is 0.17.
The figure for CGTAGTTGGTCAGGAGGTCACACACCGGATATGA is 3.86.
In the case of CGAACGAGAGCATGAGTTGATAGCAAATGCCGAT it was -0.244; in that of GCTGCTAGGGCAGGTTGGTCAGCTAACGGGTACG, -0.775.
As to ATCGAAAGGTCGAGGTGAGGATAGAGAAAGGGAA, the PBM binding z-score came out at 2.63.
In the case of AGAATGAGGTTATTAAGATCCGGGAATTGCGGTC it was 1.08; in that of CTACCAAGGTGACCAAGGTCGTTGATTACTATTC, 5.32; in that of TCGAGTAGGTTACCAATGGGGCATGCAGCTTTCT, -0.0716.
CGTCAAAGTTCAAGGTACCGTAACAGAAAGCAGC yielded a PBM binding z-score of 3.76.
The figure for TCACCAAGGTGAAGGTCGTTGATCCCTCTGTAGA is 1.34.
The figure for TCGAGTAGGTAAGTCGGGGCATTCAGCCAACATA is 0.394.
CCTCGGAGGACAGCAGGTCAGAGCTGTCCGCTTT: the PBM binding z-score is -0.115.
In the case of GGCACGAGGGCAAAGTTGATAGCATCTGTCGACG it was 1.23; in that of TCTCGGAGGACACGAAGTTCAGAGCTTTCCAGAG, 2.63.
The figure for CTCGAAAGGTCGTGCTCAGGAGAGTATACCAAAC is 2.92; for GCCTACGGGTCAAAGGTTATAGCATGAATAGAAT it is 5.46; for ATCGACAGGTCGACGAGGTGAGTATACACCGTTT it is 2.85.
On to TCTAGCAGGCCAGAGGCTCACTCAAGAGGTACGG, for which the PBM binding z-score was -0.485.
CAAACTAGGTCAAGAGGTCAAGGTCCGCTTCCCG: the PBM binding z-score was 5.53.
For the sequence GCATATAGGTAAGACAAGGTGAAAGTCCGATTGT, the PBM binding z-score was 0.0453.
The figure for CCTTACGGGTCACTGACAGTTTATAGCATTTGGA is 4.21; for GCTGCTAGGTCAACCGATGGTCAGCTAAAGCTCG it is 1.54; for CGAACTAAGTCAGAACAGGACAGTGAAGGATGAT it is -0.25.
The figure for CAAACTAGGTCATTGACAGGACAGTGAATAGTAA is 2.42; for TGAATGAGGGTATAAGATCAGGGAACGTTGCAAA it is 0.217.
CCGACTGGGGCATAAGGTTTCCATAAGCCAGCCC returned a PBM binding z-score of -0.182.
The figure for AGAACGAGGGCACGCAGAGTTGATAGCAGAGTAG is 2.02.
The figure for TCATATAGGTAAAACGTGAAAGTCGGTGTGGTAA is 0.783.
In turn, ATCTCTAGGTAACCAAGTTCAGTGCATGCCGAAC had a PBM binding z-score of 4.21.
The sequence TTACGAAGGTGAAGGTCGTTGATCCCTCTGTAGA gave a PBM binding z-score of 1.39.
In the case of AATACAGGGTCTTCGTAGGCCAGAGTACGCACAG it was 0.0684; in that of GCGACTGGGGCATCAGCAGGTTACCATGACTTAA, -0.443.
